Measured values as given in article PMC12820563, “FoxP3 forms a head-to-head dimer in vivo and stabilizes its multimerization on adjacent microsatellites”.
In all, about 16,000 sequences were measured (“rpm ratio (pull-down/input)”: median about 0.94, highest 2% from about 1.7 on). Shown is part of a subset that was picked to be rich in the highest values.

target: T1, MBP-FoxP1dN (Mus musculus, UniProt P58462 326-579); test: PD-seq (MBP pull-down with sequencing); 20 mM Tris-HCl pH 7.5, 100 mM NaCl, 1.5 mM MgCl2, 0.4 uM protein, 0.1 uM dsDNA library, 30 min, room temperature, amylose pull-down; high values mean tight binding; settings: protein: recombinant; tags: His6-MBP; chain copies: 2; dsDNA, one strand shown
T1 sequence: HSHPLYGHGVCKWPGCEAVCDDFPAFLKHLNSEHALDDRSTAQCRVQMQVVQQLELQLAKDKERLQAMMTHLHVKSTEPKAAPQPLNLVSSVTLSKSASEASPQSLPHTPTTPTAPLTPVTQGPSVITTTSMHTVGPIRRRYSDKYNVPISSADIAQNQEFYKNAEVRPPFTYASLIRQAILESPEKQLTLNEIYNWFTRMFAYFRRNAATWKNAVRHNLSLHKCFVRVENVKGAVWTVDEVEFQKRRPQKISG
How it was run: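 The N-terminus-lacking fragment of mouse FoxP3 or FoxP1 carried a His6-MBP tag and was expressed in E. coli. At 0.4 µM it was incubated with 0.1 µM Klenow-filled degenerate double-stranded DNA library for 30 min at room temperature in Tris pH 7.5 buffer with NaCl and MgCl2, and complexes were caught on amylose resin, washed three times, released with proteinase K, PCR-barcoded and Illumina-sequenced. Binding is reads-per-million enrichment of pull-down over input with replicates pooled.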

Sequence	binding signal
GATGATTGTTCTCCCAGCTGATGAATTTTCTTTGTCGAGTAAACAAATTTTCCTAATCTTTCTGTTCAAGCGCCATCTAC	1.11 RPM ratio (pull-down/input)
GATGATTGTTCTCCCAGCTGATGAATTTGACGTATCGAGTAAACAAATTTTCCTAATCTTTCTGTTCAAGCGCCATCTAC	0.962 RPM ratio (pull-down/input)
GATGATTGTTCTCCCAGCTGATGAATTCTGGCTGTCGAGTAAACAAATTTTCCTAATCTTTCTGTTCAAGCGCCATCTAC	0.808 RPM ratio (pull-down/input)
GATGATTGTTCTCCCAGCTGATGAATTAACCTGCTCGAGTAAACAAATTTTCCTAATCTTTCTGTTCAAGCGCCATCTAC	0.79 RPM ratio (pull-down/input)
GATGATTGTTCTCCCAGCTGATGAATTATTGTTATCGAGTAAACAAATTTTCCTAATCTTTCTGTTCAAGCGCCATCTAC	2.83 RPM ratio (pull-down/input)
GATGATTGTTCTCCCAGCTGATGAATTTTTGCTGTCGAGTAAACAAATTTTCCTAATCTTTCTGTTCAAGCGCCATCTAC	1.59 RPM ratio (pull-down/input)
GATGATTGTTCTCCCAGCTGATGAATTTGTCAAATCGAGTAAACAAATTTTCCTAATCTTTCTGTTCAAGCGCCATCTAC	1.17 RPM ratio (pull-down/input)
GATGATTGTTCTCCCAGCTGATGAATTGTACACATCGAGTAAACAAATTTTCCTAATCTTTCTGTTCAAGCGCCATCTAC	2.11 RPM ratio (pull-down/input)
GATGATTGTTCTCCCAGCTGATGAATTGCTATTATCGAGTAAACAAATTTTCCTAATCTTTCTGTTCAAGCGCCATCTAC	1.8 RPM ratio (pull-down/input)
GATGATTGTTCTCCCAGCTGATGAATTAATTATATCGAGTAAACAAATTTTCCTAATCTTTCTGTTCAAGCGCCATCTAC	1.11 RPM ratio (pull-down/input)
GATGATTGTTCTCCCAGCTGATGAATTGTCCACATCGAGTAAACAAATTTTCCTAATCTTTCTGTTCAAGCGCCATCTAC	1.33 RPM ratio (pull-down/input)
GATGATTGTTCTCCCAGCTGATGAATTACTGTTTTCGAGTAAACAAATTTTCCTAATCTTTCTGTTCAAGCGCCATCTAC	2.6 RPM ratio (pull-down/input)
GATGATTGTTCTCCCAGCTGATGAATTGTTTATATCGAGTAAACAAATTTTCCTAATCTTTCTGTTCAAGCGCCATCTAC	2.47 RPM ratio (pull-down/input)
GATGATTGTTCTCCCAGCTGATGAATTGTCGTTGTCGAGTAAACAAATTTTCCTAATCTTTCTGTTCAAGCGCCATCTAC	1.38 RPM ratio (pull-down/input)
GATGATTGTTCTCCCAGCTGATGAATTTGCTCCCTCGAGTAAACAAATTTTCCTAATCTTTCTGTTCAAGCGCCATCTAC	0.995 RPM ratio (pull-down/input)
GATGATTGTTCTCCCAGCTGATGAATTAATGTAATCGAGTAAACAAATTTTCCTAATCTTTCTGTTCAAGCGCCATCTAC	1.68 RPM ratio (pull-down/input)

Sequence	binding signal
GATGATTGTTCTCCCAGCTGATGAATTACAGCAATCGAGTAAACAAATTTTCCTAATCTTTCTGTTCAAGCGCCATCTAC	1.28 RPM ratio (pull-down/input)
GATGATTGTTCTCCCAGCTGATGAATTTGTAATGTCGAGTAAACAAATTTTCCTAATCTTTCTGTTCAAGCGCCATCTAC	1.26 RPM ratio (pull-down/input)
GATGATTGTTCTCCCAGCTGATGAATTTGTTTTGTCGAGTAAACAAATTTTCCTAATCTTTCTGTTCAAGCGCCATCTAC	2.33 RPM ratio (pull-down/input)
GATGATTGTTCTCCCAGCTGATGAATTCTGCCTGTCGAGTAAACAAATTTTCCTAATCTTTCTGTTCAAGCGCCATCTAC	0.791 RPM ratio (pull-down/input)
GATGATTGTTCTCCCAGCTGATGAATTAAGGGTTTCGAGTAAACAAATTTTCCTAATCTTTCTGTTCAAGCGCCATCTAC	0.875 RPM ratio (pull-down/input)
GATGATTGTTCTCCCAGCTGATGAATTTGTATTATCGAGTAAACAAATTTTCCTAATCTTTCTGTTCAAGCGCCATCTAC	2.13 RPM ratio (pull-down/input)
GATGATTGTTCTCCCAGCTGATGAATTACAGTACTCGAGTAAACAAATTTTCCTAATCTTTCTGTTCAAGCGCCATCTAC	1.06 RPM ratio (pull-down/input)
GATGATTGTTCTCCCAGCTGATGAATTACAATTATCGAGTAAACAAATTTTCCTAATCTTTCTGTTCAAGCGCCATCTAC	1.51 RPM ratio (pull-down/input)
GATGATTGTTCTCCCAGCTGATGAATTTACGATCTCGAGTAAACAAATTTTCCTAATCTTTCTGTTCAAGCGCCATCTAC	1.15 RPM ratio (pull-down/input)
GATGATTGTTCTCCCAGCTGATGAATTTTAGGTGTCGAGTAAACAAATTTTCCTAATCTTTCTGTTCAAGCGCCATCTAC	0.902 RPM ratio (pull-down/input)
GATGATTGTTCTCCCAGCTGATGAATTCAAGCCCTCGAGTAAACAAATTTTCCTAATCTTTCTGTTCAAGCGCCATCTAC	0.749 RPM ratio (pull-down/input)
GATGATTGTTCTCCCAGCTGATGAATTCTCACAGTCGAGTAAACAAATTTTCCTAATCTTTCTGTTCAAGCGCCATCTAC	0.875 RPM ratio (pull-down/input)
GATGATTGTTCTCCCAGCTGATGAATTTTTGATATCGAGTAAACAAATTTTCCTAATCTTTCTGTTCAAGCGCCATCTAC	1.17 RPM ratio (pull-down/input)
GATGATTGTTCTCCCAGCTGATGAATTACTACTGTCGAGTAAACAAATTTTCCTAATCTTTCTGTTCAAGCGCCATCTAC	1.23 RPM ratio (pull-down/input)
GATGATTGTTCTCCCAGCTGATGAATTACAGTTGTCGAGTAAACAAATTTTCCTAATCTTTCTGTTCAAGCGCCATCTAC	1.46 RPM ratio (pull-down/input)
GATGATTGTTCTCCCAGCTGATGAATTCTCCTATTCGAGTAAACAAATTTTCCTAATCTTTCTGTTCAAGCGCCATCTAC	0.943 RPM ratio (pull-down/input)
